High-throughput results from PubChem.
tim10-1 inh – tim10-1 yeast growth inhibition; inhibition, % at 20 µM; S. cerevisiae tim10-1 ts strain growth, BacTiter-Glo, 24 h; 2.2% of 330,000 active;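 active = inhibition of at least 40%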;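 note: mutant grown at 25 °C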
NALP3 yeast inh – blocks the NALP3 inflammasome reconstituted in yeast | Yeast reconstituted NLRP3/ASC/caspase-1, beta-gal luminescence, 24 h | inhibition, % at 10 µM | 0.39% of 330,000 active;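 active = inhibition of 50% or more; inactive = inhibition below 50%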
SKKanGAS inh – inhibitors of SKKanGAS S. pyogenes growth in kanamycin (SK-promoter or general growth effect). BacTiter-Glo, 6 h. inhibition, % at 7.5 µM. 1.3% of 300,000 active. AID 1662;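 active = mean replicate score, as percent of positive control median, at least 50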;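 note: strain carries kanamycin resistance gene driven by streptokinase promoter and grows in 40 µg/ml kanamycin; loss of luminescence reflects streptokinase promoter inhibition or plain growth inhibition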
TIM10 inh – growth inhibitors of TIM10 yeast strain. S. cerevisiae TIM10 strain growth, BacTiter-Glo luminescence, 24 h. inhibition, % at 10 µM. 1.4% of 330,000 active;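 active = inhibition of 40% or more at the single tested concentration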;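 note: wild-type TIM10 isogenic control strain grown at permissive 25 °C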
tim23-1 inh – tim23-1 yeast growth inhibition; 1.3% of 330,000 active; S. cerevisiae tim23-1 growth, BacTiter-Glo luminescence, 24 h; inhibition, % at 20 µM;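 active = growth inhibition of the mutant yeast at or above 50%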;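 note: temperature-sensitive mutant grown at 25 °C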
NALP1 inh – NALP1 inhibition. S. cerevisiae NALP1/ASC/caspase-1 growth, X-gal OD620, 72 h. inhibition, % at 10 µM. 0.61% of 280,000 active; in the data active = inhibition mostly above about 24%, no sharp cut-off; inactive = mostly below about 32%
tim23-1 confirm – confirmation of tim23-1 mutant yeast growth inhibitors; AID 463218; S. cerevisiae tim23-1 growth, BacTiter-Glo luminescence, 24 h; shares compounds with tim23-1 inh; inhibition, % at 20 µM; 83% of 4,400 active;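 active = inhibition above about 39% in either of two replicate wells at 20 µM, limit read from the data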;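 note: temperature-sensitive tim23-1 mutant grown at 25 °C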
Numbers stand for hits; 0 = inactive; - = not tested or not shown. A selection: hits, their analogues and other compounds. The true share with any hit is near 4.9%.

SMILES	tim10-1 inh	NALP3 yeast inh	SKKanGAS inh	TIM10 inh	tim23-1 inh	NALP1 inh	tim23-1 confirm
CN(C)S(=O)(=O)c1cccc(NC(=S)N/N=C/c2cc(Br)ccc2O)c1	0	0	107	0	58	0	48
C(=N\Nc1nc2ccccc2s1)/c1cccs1	0	0	0	0	59	0	0
CC(C)(C)c1csc(NC(=O)c2ccc(Br)o2)n1	0	0	0	0	53	0	48
Cc1csc2nc(O)c(C(=O)NCc3ccc4c(c3)OCO4)c(=O)n12	0	0	0	0	75.0	-	72.8
CCC(NC(=O)C1C2C=CC(C2)C1C(=O)O)c1ccc(C)cc1 (configuration not stated)	0	0	0	0	0	0	-
CSc1cccc(CN2CCC(n3nccc3NC(=O)C3CC3)CC2)c1	0	0	0	0	50	0	0
N#CCCN1CCC(NC(=O)OCc2ccccc2)CCC1=O (configuration not stated)	0	0	0	0	0	0	-
COCCCNC(=O)COc1cc2c(c3oc(=O)c(C)c(C)c13)CCC(C)(C)O2	0	0	0	0	0	0	-
Nc1cccc(-c2nc3ccc(C(=O)c4ccccc4)cc3[nH]2)c1	0	0	0	0	55	0	56
O=C(CCCN1C(=O)/C(=C/c2cccc(Br)c2)SC1=S)N1CCOCC1	0	0	0	0	53.5	0	0
Oc1ccc(NC(=S)N=Nc2c(O)[nH]c3ccc(Br)cc23)cc1	0	0	0	0	0	0	-
O=C(CSc1nc2ccccc2c(=O)n1CCCN1CCOCC1)Nc1ccccc1OC(F)F	0	0	-	0	0	-	-
Cc1cc2cc(CN(CC3CCCO3)C(=S)Nc3ccccc3)c(=O)[nH]c2cc1C (configuration not stated)	0	0	0	0	54.7	0	49.6
Cc1ccc(S(=O)(=O)N2C[C@@H]3[C@H]4CC[C@H](C4)[C@@H]3[C@@H](C)[C@@H]2c2ccco2)cc1	0	-	-	0	0	-	-
CN1C(=O)/C(=C2\SC(N3CCCCCC3)=NC2=O)c2ccccc21	0	0	0	0	55	0	44
Cc1cccc(C(=O)O/N=C(\N)c2ccc(Br)cc2)c1	0	0	0	0	96	0	51
CCOc1ccccc1N1C(=O)c2ccc(C(=O)Nc3cccnc3)cc2C1=O	0	0	0	0	50	0	0
Nc1nnc(SCC(=O)Nc2ccc(N3CCOCC3)c(Cl)c2)s1	0	0	0	0	0	0	-
Nc1nonc1C(=O)N/N=C/c1cc(Br)ccc1O	0	0	0	0	52.2	0	55.9
CC(C)Cc1ccc(CN2CCCC(NC(=O)c3cccc(-n4cnnc4)c3)C2)cc1 (configuration not stated)	0	0	0	0	0	0	-
CSc1ccc(/C=C(\C#N)C(=O)NC2CCCCC2)cc1	0	0	0	0	0	0	51
O=C(NN=C1CCCC1)c1cccs1	0	0	0	0	0	0	-
COc1ccc(N2CC(C(=O)N[C@@H](C)C(=O)NCCc3ccccc3)CC2=O)cc1 (some centres not stated)	0	0	0	0	0	0	-
O=C(C(Cc1ccccc1)n1cccc1)N1CCN(c2ccccc2)CC1 (configuration not stated)	0	0	0	0	55	0	0
CN(C)/C=C1/C=C(c2ccccc2)OC1=O	0	0	0	0	56	0	41
SMILES	tim10-1 inh	NALP3 yeast inh	SKKanGAS inh	TIM10 inh	tim23-1 inh	NALP1 inh	tim23-1 confirm
COc1ccc(/C=C/C(=O)c2ccc(OC)cc2OC)c(OC)c1	0	0	0	0	0	0	-
COCCN1Cc2cccc(C(=O)Nc3cc(C)cc(C)c3)c2C1=O	0	0	0	0	0	0	-
CCOC(=O)/C(=C\c1cn(C)c2ccccc12)[N+](=O)[O-]	0	0	0	0	54	-	58
N#CC1=C(N)c2ccccc2CC12CCCCC2	0	0	0	0	51	0	41
CCOc1ccc(C(C)=O)cc1COC(=O)CNC(=O)C12CC3CC(CC(C3)C1)C2	0	0	-	0	50	-	0
COc1cccc(N=Nc2ccc(O)c3ncccc23)c1	0	0	79.5	0	61.5	0	55.8
Cc1ccc(NC(=O)c2ccc3nccnc3c2)c(C)c1	0	0	0	0	0	0	-
CCN1CCN(C(=O)/C=C/c2ccc(C)o2)CC1	0	0	0	0	0	0	-
CC(NC(=S)NC(=O)c1ccccc1)c1ccccc1 (configuration not stated)	0	0	0	0	50.3	-	41.5
CCC(C)(C)c1ccc(OCCCC[n+]2cccc(C)c2C)c(C(C)(C)CC)c1	0	0	0	0	59	0	36
CCOC(=O)N1CCN(C(=O)c2cc(-c3ccc(F)cc3)[nH]c2C)CC1	0	0	0	0	0	0	-
Cc1cc(C)c(C(CC(=O)c2cccs2)C(C#N)C#N)c(C)c1 (configuration not stated)	0	0	0	0	52	0	0
Cc1ccc2nc3c(c(Nc4cccc(O)c4)c2c1)CCC3	0	0	0	0	0	0	-
O=C(/C=C/c1c(F)cccc1Cl)N1CCc2ccccc2C1	0	0	0	0	58.7	0	59.0
CCc1nnc(NS(=O)(=O)c2ccc(NC(=S)NC(=O)/C=C/c3ccc(F)cc3)cc2)s1	0	0	0	0	0	0	-
O=C(Nc1ccc(-c2noc(CCc3ccccc3)n2)cc1)c1ccco1	0	0	0	0	55	-	61
CNc1nc(N)c(C(=O)C23CC4CC(CC(C4)C2)C3)s1	0	0	0	0	51	0	50
COc1cc(OC)cc(-c2c(C#Cc3ccsc3)c3cc(-c4ccccc4OC)ccc3n2C)c1	0	0	-	0	0	-	-
COc1ccc(N2C(=O)CC(Sc3ncn[nH]3)C2=O)c(OC)c1 (configuration not stated)	0	0	0	0	0	0	-
C#C[C@]1(O)CC[C@H]2[C@@H]3CCC4=Cc5oncc5C[C@]4(C)[C@H]3CC[C@@]21C	0	0	0	0	50	-	50
Cc1cc(C(=O)NC(C)CCc2ccccc2)ccc1[N+](=O)[O-] (configuration not stated)	0	0	0	0	0	0	-
CCCCN(CC)CCNC(=O)c1cc2cc3ccc(Cl)cc3nc2o1	0	0	0	0	0	0	-
C=CCN1c2ccc(Br)cc2C(=O)CS1(=O)=O	0	0	-	0	58	-	54
CCN1CCN(c2nc3sc4c(c3c3ncnn23)CC(C)CC4)CC1 (configuration not stated)	0	0	0	0	0	0	-
O=C(CCl)Nc1cn(-c2ccccc2)nc1-c1ccccc1	0	0	0	0	59.7	0	0
SMILES	tim10-1 inh	NALP3 yeast inh	SKKanGAS inh	TIM10 inh	tim23-1 inh	NALP1 inh	tim23-1 confirm
O=C(NCCCn1ccnc1)C1CCN(S(=O)(=O)c2ccc(F)cc2)CC1	0	0	0	0	0	0	-
Cc1ccc(/C(N)=N/OC(=O)c2cccc(Cn3cc(C(F)(F)F)ccc3=O)c2)cc1	0	0	0	0	59	0	60
CN=C1S/C(=C\c2ccc(Cl)cc2)C(=O)N1C	0	0	0	0	0	0	-
Cc1ccc(F)cc1NS(=O)(=O)c1ccc(Cl)s1	0	0	-	0	51	-	50
CCN1CCC2(CC1)N=C(c1ccc(F)cc1)C(=S)N2C(=O)c1ccc(C(C)(C)C)cc1	0	0	0	0	53	0	0
Cc1nn(C)cc1/C=N\NC(=O)c1csc2c1CCCC2	0	0	0	0	0	0	-
